# Hits are enriched below; roughly 1.1% of the tested compounds scored in any of these assays.
# NCOA3 inh: human NCOA3 inhibition; Q9Y6Q9; HEK293 GAL4-SRC3 luciferase reporter, luminescence; inhibition, % at 3.6 µM; hit rate 0.17% among 360,000; AID 588352;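 active means inhibition above a per-campaign cutoff, the mean of all compounds plus 3 SD, cut at about 60% in these data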;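 further: 0% = DMSO-treated cells and 100% = gossypol-treated cells at 36 µM; higher means less SRC3-driven luciferase light from the GAL4 reporter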
# NCOA2 inhibitor: inhibits human steroid receptor coactivator 2 | HEK293 GAL4-SRC2 luciferase reporter, luminescence | Q15596 | inhibition, % at 9 µM | hit rate 0.17% among 370,000 | AID 651957;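 active means inhibition above the mean inhibition of all tested compounds plus 3 SD, set per campaign, cut at about 52% in these data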;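 further: 0% = DMSO treated cells and 100% = cells given Gossypol at 36 µM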
# NR2F2 inh: inhibitors of human COUP-TFII (NR2F2); HEK293T NGFI-A luciferase reporter, luminescence; inhibition, % at 8.6 µM; hit rate 0.7% among 370,000;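 active means inhibition above a per-plate cutoff, mean inhibition of test wells between control levels plus 3 SD, cut at about 38% in these data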;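 further: cells cotransfected with COUP-TFII expression vector driving the NGFI-A reporter; 0% = median of COUP-TF2 test wells and 100% = reporter-only cells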
# GalR3 antagonist: blocks the human galanin receptor 3; HEK293 GalR3-CNG cAMP membrane potential fluorescence; galR3 body fused to GalR1 C-terminus; AID 651719; inhibition, % at 3 µM; hit rate 0.44% among 360,000; O60755;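 active means inhibition above the screen-wide average plus 3 SD, cut at about 13% in these data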;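 further: forskolin and galanin both at EC90 stimulate the cells; cAMP rise reported by CNG channel membrane potential dye signal; 0% = forskolin plus galanin with DMSO and 100% = forskolin alone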
# NR5A2 inv ag: suppresses constitutive activity of human LRH-1; O00482; HEK293T StAR-luciferase reporter, LRH-1 transfected, 24 h; inhibition, % at 3.6 µM; hit rate 0.13% among 360,000; AID 602396;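 active means inhibition above the mean inhibition of all tested compounds plus 3 SD, cut at about 73% in these data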;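 further: 0% = DMSO wells and 100% = reporter-only cells lacking LRH-1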
# NCOA1 inh: inhibitors of human steroid receptor coactivator 1 (SRC1) | AID 588354 | hit rate 0.12% among 360,000 | inhibition, % at 3.6 µM | HEK293 GAL4-SRC1 luciferase reporter, luminescence;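 active means inhibition above the campaign mean plus 3 SD, with each screening campaign given its own cutoff, cut at about 60% in these data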;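 further: 0% = DMSO treated cells and 100% = gossypol at 36 µM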
# GalR3 antag conf: GalR3 (human) antagonism, confirmation; inhibition, % at 3 µM; hit rate 59% among 1,600; AID 652245; shares compounds with GalR3 antagonist; HEK293 GalR3 CNG cAMP biosensor, membrane potential fluorescence; galR3 fused to GalR1 carboxy tail; challenged with forskolin and galanin at EC90;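 active means inhibition above the primary screen's cutoff, the mean inhibition of all screened compounds plus 3 SD, cut at about 13% in these data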;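 further: 0% = forskolin plus galanin and 100% = forskolin alone with DMSO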
# CNG parental: acts as nonspecific agonist in parental HEK-CNG cells; shares compounds with GalR3 antagonist; HEK293-CNG parental cells, cAMP membrane potential fluorescence; normalised: DMSO wells 0%, forskolin wells 100%; activation, % at 3 µM; hit rate 10% among 1,600; in the data active means activation above about 1.3%
# Starred values were filed as active, the others as inactive; nt = not tested or not shown; ! = not active in a repeat.
SMILES,NCOA3 inh,NCOA2 inhibitor,NR2F2 inh,GalR3 antagonist,NR5A2 inv ag,NCOA1 inh,GalR3 antag conf,CNG parental
COc1ccc(Br)cc1/C(C)=N/NC1=NCCN1,0.1,-5.2,31.8,85.4*,30.3,9.0,32.4*,2.1*
CCC(c1c[nH]c2ccccc12)c1cn(C)c2ccccc12 (stereo unspecified),nt,-4.4,-2.3,nt,nt,nt,nt,nt
Cc1ccc(NC(=O)C2CCN(S(=O)(=O)c3ccc4c(c3)NC(=O)C(C)S4)CC2)cc1C (stereo unspecified),20.8,26.0,22.2,1.0,-11.2,6.4,nt,nt
CCOC(=O)N1CCN(C(=O)C[C@H]2C[C@@]3(C(=O)OC)C(=C[C@H](COCc4ccccc4)O[C@@H]3C)N(Cc3ccc(Cl)cc3Cl)C2=O)CC1,nt,-6.3,20.9,nt,nt,nt,nt,nt
Nc1cc(-c2cccc(Br)c2)nn1Cc1ccccc1,8.1,-3.4,4.4,-4.4,5.5,-16.1,nt,nt
O=S(=O)(c1ccccc1)N1CCC(O)(CSc2ccccc2)CC1,0.9,-10.4,11.6,-4.3,25.5,-9.5,nt,nt
O=S(=O)(c1cccs1)N1CCN(CCOc2ccc(Cl)cc2)CC1,20.9,25.4,25.6,0.2,9.1,17.1,nt,nt
COc1cc(CNCC(O)c2ccccc2)ccc1OCc1ccc(Cl)nc1 (stereo unspecified),-14.6,-17.9,-41.7,25.5*,10.6,-18.9,42.5*,2.3*
CCCCNC(=O)C1CCCN(S(=O)(=O)CC)C1 (stereo unspecified),1.9,13.9,1.7,14.4*,1.7,9.7,0.1,-0.1
COc1cccc(/C=C2\SC(=S)N(NC(=O)c3ccncc3)C2=O)c1,-6.3,2.2,-1.5,14.1*,10.4,-2.6,-0.3,-0.1
CC(C)CC1NC(=O)N(Cc2nc3ccccc3s2)C1=O (stereo unspecified),-18.4,3.1,-16.7,18.6*,13.3,-14.4,-0.7,-0.1
COc1ccccc1C(=O)Nc1ccc(C2=NNC(=O)CC2C)cc1 (stereo unspecified),-12.2,-25.9,-17.3,73.2*,-7.9,-52.1,73.3*,0.3
CCN(CC)c1cc2nc(C)n(Cc3ccccc3)c(=O)c2cc1NC(=O)C1CC1,4.6,1.3,-12.3,9.9,-28.4,-11.3,nt,nt
CC(=O)OC12CCCN(C1)/C(=C/c1cccc(N(C)C)c1)C2 (stereo unspecified),nt,20.2,20.0,nt,nt,nt,nt,nt
COc1c(/C=C2\SC(=Nc3ccccc3Cl)NC2=O)cccc1[N+](=O)[O-],-28.6,5.7,-2.5,51.3*,11.7,3.2,64.6*,0.7
COCCN1Cc2cc(C(=O)OC)c3c(c2C1=O)c1cc(F)ccc1n3C(=O)c1ccccc1,nt,-24.2,1.2,-6.0,nt,nt,nt,nt
COc1ccc(-c2cc(C(F)(F)F)nc(S(C)(=O)=O)n2)cc1,-21.9,-11.8,-51.3,31.8*,-15.2,-30.7,13.4*,1.1
CCC(=O)N1CCN(c2ccc(NC(=O)c3ccco3)cc2Cl)CC1,-20.1,-14.9,-4.4,-0.1,-26.3,-29.9,nt,nt
Nc1nc(-c2ccc3c(c2)OCCO3)cs1,-51.7,-61.4,-46.5,23.2*,-71.7,-94.9,29.3*,0.3
COc1ccc(C=C(C(=O)c2ccccc2)C(=O)c2ccccc2)cc1,-72.7,-13.6,-25.6,-5.6,-90.7,-109.5,nt,nt
CC(C)C[C@H](NC1(C(=O)NC2CCCCC2)CCN(C)CC1)C(=O)NCC(c1ccccc1)c1ccccc1,nt,nt,-8.3,nt,nt,nt,nt,nt
C=CCSc1nsc(NC(=O)Nc2ccc(F)cc2)n1,54.9,-0.9,53.6*,68.7*,21.5,17.1,39.8*,0.3
O=C(NCC(c1ccccc1)c1ccccc1)[C@H](Cc1ccccc1)NC1(C(=O)NC2CCCCC2)CCCCCC1,nt,nt,22.9,nt,nt,nt,nt,nt
Cc1ccc(CN2C(=O)CCC2C(=O)NCCCN2CCC(C)CC2)cc1 (stereo unspecified),3.1,-35.2,8.9,nt,7.1,-33.7,9.5,0.4
Cc1ccc(S(=O)(=O)N2CCOCC2)cc1C(=O)N1CCN(S(=O)(=O)c2cccs2)CC1,9.1,-37.6,-3.7,13.1*,1.0,11.3,-0.2,0.1
SMILES,NCOA3 inh,NCOA2 inhibitor,NR2F2 inh,GalR3 antagonist,NR5A2 inv ag,NCOA1 inh,GalR3 antag conf,CNG parental
COc1cc(O)c([C@@H](CC(=O)N2CC(C)CC(C)C2)c2ccc3c(c2)OCO3)c(OC)c1 (stereo partly specified),nt,nt,36.1,nt,nt,nt,nt,nt
FC(F)(F)c1ccc(Cn2ccc3ccc(-c4ccc5ccn(Cc6ccccc6)c5c4)cc32)cc1,nt,20.4,-6.7,nt,nt,nt,nt,nt
C=CCNc1nc(-c2ccccn2)nnc1-c1ccccc1,-2.3,21.3,-45.3,-6.2,33.3,-1.7,nt,nt
O=C(NC1CCCc2c1cnn2-c1ccc(F)cc1F)c1ccccn1 (stereo unspecified),-8.0,-11.6,9.0,-5.2,-5.7,-6.9,nt,nt
O=C(O)Cc1csc(-c2cccc(F)c2)n1,-30.0,-31.4,10.9,nt,15.0,-1.1,0.2,0.1
O=C(CCC1CCCN(c2ncccn2)C1)NCc1ccc(F)c(F)c1 (stereo unspecified),-0.8,23.6,-1.9,38.4*,8.3,-25.4,8.2,0.2
COCCN(Cc1cccs1)S(=O)(=O)c1ccc(-c2ccc(=O)[nH]n2)s1,-2.4,8.0,-2.5,26.5*,12.4,-3.0,27.7*,0.3
COc1ccccc1C(=O)NC(=S)Nc1ccc(N2CCN(C(=O)c3ccco3)CC2)cc1,-1.6,4.9,23.0,-2.8,-2.5,6.4,nt,nt
CC(C)(N[C@@H](Cc1ccccc1)C(=O)NCCc1c[nH]c2ccccc12)C(=O)NC1CCCCC1,nt,nt,-28.5,nt,nt,nt,nt,nt
COc1ccccc1CCn1cnc(-c2ccc(Br)cc2)c1CC(C)C,nt,2.9,10.3,-5.1,nt,nt,nt,nt
COc1cc(C(=O)NCCc2cc3c(OC)ccc(OC)c3[nH]c2=O)cc(OC)c1OC,-7.0,2.1,-12.4,14.4*,-9.5,8.2,15.5*,0.2
CC(=O)Nc1cccc(O)c1,5.2,-4.2,-0.1,1.4,-1.5,0.8,nt,nt
Nc1nc2c(nnn2C2CC(O)C(CO)O2)c(=O)[nH]1 (stereo unspecified),34.1,-0.3,-21.9,-1.6,59.3,37.2,nt,nt
CN(C)S(=O)(=O)c1cccc(-c2cn3cccnc3n2)c1,-25.3,-22.1,-8.5,nt,7.8,-8.6,8.9,0.8
